# Compound activity: PubChem BioAssay, National Center for Advancing Translational Sciences (NCATS)
# Vaccinia Venus: vaccinia inhibition (Venus reporter); Potency, µM (top dose mostly 36.5 µM), inactives show top-dose activity change, negative = inhibition, actives largely listed as inhibitors; actives 0.46% (n = 330,000); Vaccinia virus Venus reporter expression, fluorescence; calls by dose curve; tested in A549 cells; also: potency is read from the fitted curve at half-maximal effect; nearly all actives have a fitted effect of over 30% in size
# LASV entry inh: inhibitors of Lassa virus binding or cell entry; Lassa virus pseudotype entry inhibition, cell reporter; Potency, µM (highest dose often 37.9 µM), inactives show at the top dose activity change, negative = inhibition, most hits filed as inhibitors; actives 1.2% (n = 300,000); calls by dose curve; tested in HEK293 cells; also: potency is read from the fitted curve at half-maximal effect; nearly all actives have a fitted effect of over 50% in size
# HCMV antiviral: blocks human cytomegalovirus replication. HFF cells, HCMV-luciferase reporter, 72 h; stronger effect = lower value. activity change, negative = inhibition, % at 57.5 µM. actives 4.5% (n = 410,000); in the data active = activity change below about -60%; inconclusive = no clear call, values can overlap the other calls; inactive = above about -39%
#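 Cell-based, HFFs, 1000 cells/well, 16 h 37C; cpds in DMSO + HCMV-luc, MOI 1 PFU/cell; 72 h 37C; OneGlo luminescence after 5 min RT; norm. to buffer vs Salinomycin 10uM.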
# Marburg entry inh: Marburg virus entry inhibition. Potency, µM (series often up to 37.8 µM), inactives show top-dose activity change, negative = inhibition, actives largely listed as inhibitors. Marburg virus pseudotyped entry inhibition, cell reporter. AID 540276. actives 1.8% (n = 300,000); calls by dose curve; tested in HEK293 cells; also: potency is read from the fitted curve at half-maximal effect
# HCV inhibitor: blocks hepatitis C virus | AID 651820 | actives 3.4% (n = 340,000) | Potency, µM (doses to about 41.8 µM), for the others: at the top dose activity change, negative = inhibition, most hits filed as inhibitors | Huh7.5.1 HCVcc-Cre infection, luciferase reporter, 44 h; active = well fitted inhibition curve with a large enough effect; inconclusive = small, poorly fitted or top-dose-only effect, or another doubt; inactive = no such curve, though single readings can be large or run the other way; also: potency is read from the fitted curve at half-maximal effect
#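 Reporter virus HCVcc-Cre (~0.5 moi) infects cells exposed to compound; seeding density 1,000 cells/well with 4 h settling beforehand. Luminescence, 15 sec read, taken 44 h post-infection following a 15 min RT substrate incubation.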
# VACV mCherry inh: inhibitors of vaccinia virus infection (mCherry reporter signal); Vaccinia virus mCherry reporter infection, fluorescence; Potency, µM (highest dose often 36.5 µM), inactives show top-dose activity change, negative = inhibition, usual class: inhibitors; actives 0.63% (n = 310,000); calls by dose curve; tested in A549 cells; also: potency is read from the fitted curve at half-maximal effect; nearly all actives have a fitted effect of over 35% in size
# Starred values were filed as active, the others as inactive; i = inactive; u = inconclusive; x = no result shown; ! = repeats disagree; [ ] = remark or other dose. Sampled rows, rich in hits. Any-hit rate of the full collection: about 7.8%. % is scaled to controls: 0 for no effect and ±100 for the full control effect.
SMILES,Vaccinia Venus,LASV entry inh,HCMV antiviral,Marburg entry inh,HCV inhibitor,VACV mCherry inh
CCc1ccc(-c2cc(C)no2)cc1S(=O)(=O)N1CCN(c2ccc(OC)cc2)CC1,-14%,u,-67*,u,u,-15%
O=C(NCC1CCCO1)C(=Cc1cccc([N+](=O)[O-])c1)C(=O)NCC1CCCO1 (configuration not stated),u,u,-99*,12µM*,u,13µM*
COc1ccc(CCNC(=O)c2ccc3c(c2)SC2=NS(=O)(=O)CCN23)cc1,-11%,5%,67,-16%[46.1 µM],-25%,-16%
CCOC(=O)c1c(CSc2ccc(CC)cc2)oc2ccc(O)c(CN(C)C)c12,u,u,-82*,4.5µM*,4µM*,-24%
CCOC(=O)c1cnc(-n2nc(C)cc2C)nc1NC1CCCCC1,u,u,-87*,6.3µM*,5.6µM*,u
CS(=O)(=O)N1CCc2cc(C(=O)Nc3ccc(C(F)(F)F)cc3)ccc21,-14%,u,-63*,14%[46.1 µM],x,-13%
COC(=O)C1=C(C)N(Cc2ccccc2)C(=NCCc2cccnc2)NC1c1ccc(Br)cc1 (configuration not stated),x,u,x,4%[14.2 µM],x,x
CC(=O)c1ccc(NC(=S)NC(=O)c2c(Cl)c(C)nn2C)cc1,-11%,0%,u,-8%,12%,-18%
C[C@H]1CN([C@@H](C)CO)C(=O)Cc2cc(NS(C)(=O)=O)ccc2O[C@@H]1CN(C)Cc1ccc(Cl)c(Cl)c1,-28%,x,-13,x,u,-12%
Cc1cc(C)nc(NS(=O)(=O)c2ccc(NC(=S)NC(=O)C3CCCC3)cc2)n1,10µM*,-9%,29,-9%,-1%,u
O=C1OCc2cc(-c3ccccc3F)ccc21,x,x,-11,x,x,x
C/C(=N\NC(=O)CCCNc1ccccc1)c1ccncc1,-7%,u,-27,1%[46.1 µM],15%,-2%
CCc1ccc(NC(=O)CSc2nc3ccccc3c(=O)n2CCC(=O)NC2CCCCC2)cc1,-9%,3%[46.1 µM],-12,x,x,-12%
CC(C)(C)c1ccc(C(=O)Nc2ccc(CN3CCS(=O)(=O)CC3)cc2)cc1,-22%,u,-80*,u,5.6µM*,-25%
Oc1ccc(/C=N/Nc2ccnc3cc(Cl)ccc23)cc1O,-11%,x,-60*,x,u,u
COc1ccc(OC)c(NC(=O)CSc2c3c(nc4ccccc24)CCCC3)c1,-20%,u,-27,10%[46.1 µM],x,u
Cc1ccc(-n2c(-c3ccccc3)nsc2=NC#N)cc1,4.5µM*,x,x,x,x,3.5µM*
O=[N+]([O-])c1cccc(-c2ccc(/C=N/NC(=S)Nc3cccc(F)c3)o2)c1,-16%,-2%,u,-6%,u,-6%
COc1ccc(C(C(=O)NC(C)(C)C)N(C(=O)CCC(=O)Nc2cc(C)on2)c2cccc(F)c2)cc1 (configuration not stated),-3%,16%,4,u,-11%,69%
COC(=O)C1(O)CC(c2ccccc2)C(C(=O)c2ccccc2)N1c1ccc(Br)cc1 (configuration not stated),x,x,-14,x,x,x
COc1ccc(NS(=O)(=O)c2ccc(N3CCCC3)c(NC(=S)Nc3ccc(SC(F)F)cc3)c2)cc1,-13%,u,-28,u,22µM*,u
COc1ccc(CC2C(=O)NC(C)C(=O)N(C)C3Cc4ccc(cc4)Oc4cc(ccc4O)CC(C(=O)NC(C)C(=O)NC(C)C(=O)N2C)N(C)C3=O)cc1 (configuration not stated),u,u,-101*,u,u,u
COC(=O)CC1=CO[C@@H](O)[C@@H]2C(CO)=CC[C@@H]12,x,x,x,16%[14.2 µM],x,x
CCc1cccc(NC(=O)C2CCCN(c3ncnc4c3nc3n4CCCCC3)C2)c1 (configuration not stated),u,u,u,u,11µM*,i
Nc1c(Cl)cc(-c2cn(CCC(=O)O)c(=O)cn2)cc1Cl,x,x,22,x,x,x
SMILES,Vaccinia Venus,LASV entry inh,HCMV antiviral,Marburg entry inh,HCV inhibitor,VACV mCherry inh
Cc1ccc(NC(=O)C2(C)CCN2C(=O)Cc2ccc(-c3ccccc3)cc2)cc1 (configuration not stated),-21%,x,-63*,x,x,3%
Cc1ccc(NC(=O)C(=O)NCCc2sc(-c3ccc(Cl)cc3)nc2C)cc1C,-9%,30%[46.1 µM],26,x,x,-11%
Cn1c(=O)c2cc(C(=O)N3CCN(c4cccc(C(F)(F)F)c4)CC3)sc2c2ccccc21,-12%,24%[46.1 µM],5,4%[46.1 µM],x,i
Oc1ccccc1Oc1ncc(Br)c(N2CCOCC2)n1,u,18%,39,-16%,-23%,-10%
CCOC(=O)N1CCc2c(sc3c2c(=O)n(Cc2ccccc2)c(=O)n3CC(=O)Nc2cccc(CC)c2)C1,-9%,0%[46.1 µM],-24,-4%[46.1 µM],x,-17%
Cc1ccc(CNC(C)c2ccccc2)s1 (configuration not stated),-1%,u,9,u,x,1%
CCOc1ccccc1CNC(=O)Cn1cc2c(n1)-c1c(oc(C(=O)N3CCCC3)c1C)CC2,-14%,u,u,x,x,-11%
CCN1CCN(C(=O)c2ccc3c(c2)N(Cc2cccc(Cl)c2)C(=O)c2ccccc2S3(=O)=O)CC1,-13%,u,-65*,x,x,-9%
CCOc1ccc(C(=O)/C=C/c2cc(OC)c(OC)c(OC)c2)cc1,u,u,-88*,u,-27%,u
COC(=O)c1ccc(C(=O)NCC2Cc3cccc(-c4ccc(C(=O)OC)cn4)c3O2)cc1 (configuration not stated),-19%,x,x,x,x,-20%
CCOc1ccc2oc(=O)cc(CN3CCN(C(=O)c4cccc(F)c4)CC3)c2c1,-5%,-1%[46.1 µM],-29,-4%[46.1 µM],x,-8%
CCSc1nnc(NC(=O)COc2ccccc2[N+](=O)[O-])s1,-24%,18%[46.1 µM],-87*,u,10%,-10%
Cc1ccc(C)c(OCC(=O)NCCNC(=O)COc2cc(C)ccc2C)c1,x,-1%,31,-12%,u,x
O=C(O)C1CSC(c2ccccc2Cl)N1C(=O)c1ccc(Cl)cc1 (configuration not stated),-8%,-2%,-61*,u,10%,-11%
COc1ccc(C(=O)c2coc3c2C(=O)C(=O)c2ccccc2-3)cc1,u,11µM*,68,u,-25%,-13%
COc1ccc(C(=O)Nc2ccc(NC(=O)c3cccs3)cc2)cc1[N+](=O)[O-],-7%,-13%,41,-28%,2%,5%
CCOC(=O)CCCCN(Cc1ccccc1F)S(=O)(=O)c1ccc(F)c(C(=O)Nc2cc(Cl)cc(Cl)c2)c1,-7%,-8%[46.1 µM],19,x,x,-3%
O=C(c1ccc2c3c(cccc13)CC2)C1CCCN(Cc2ncc[nH]2)C1 (configuration not stated),-13%,u,-4,-20%[46.1 µM],-21%,-18%
Fc1ccc(-c2ncn(C3CCNCC3)c2-c2ccnc(Oc3ccc(Oc4ccccc4)cc3)n2)cc1,x,13µM*,x,x,x,x
CC(=O)Nc1cccc(NC(=O)CSc2nccn2Cc2ccco2)c1,-5%,13%,-70*!,14%,-25%,-11%
